Results reported in the supplement of paper PMC10849652.
The full data set covers some 7,900 targets. This sample favours those with a hit. About 0.6% of all pairs of compound and target were hits.

Legend:
Experiment in all cases: log2 fold change, soluble protein after heating vs DMSO (PISA); higher = thermal stabilisation; K562 cells, 10 uM, 30 min; active = over 0.2 and 3.5 SD of the protein, either way, in both replicates (recomputed)
bafetinib = compound: Cc1ccc(NC(=O)c2ccc(CN3CC[C@H](N(C)C)C3)c(C(F)(F)F)c2)cc1Nc1nccc(-c2cncnc2)n1 [bafetinib]
Summary of the method: (§1)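 K562 cells at 2×10^6 cells/mL were exposed to 10 μM compound for 30 min, then aliquots were heated for 3 min across 48°C-58°C, pooled, and extracted in PBS containing 0.5% NP-40 at 4°C. The supernatant after 21,000xg for 90 min was taken as soluble protein and measured by TMTpro 16plex LC-MS/MS with channel sums equalised. Thermal stability is reported relative to control samples, with values from duplicates. Fold changes are given on a log2 scale.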

dasatinib = compound: Cc1nc(Nc2ncc(C(=O)Nc3c(C)cccc3Cl)s2)cc(N2CCN(CCO)CC2)n1 [dasatinib]
Summary of the method: as §1

mubritinib = compound: FC(F)(F)c1ccc(/C=C/c2nc(COc3ccc(CCCCn4ccnn4)cc3)co2)cc1 [mubritinib]
Summary of the method: as §1

nilotinib = compound: Cc1cn(-c2cc(NC(=O)c3ccc(C)c(Nc4nccc(-c5cccnc5)n4)c3)cc(C(F)(F)F)c2)cn1 [nilotinib]
Summary of the method: as §1

[1] = compound: Cc1nc(Nc2n[nH]c3c2CN(C(=O)N[C@H](CN(C)C)c2ccccc2)C3(C)C)c2sccc2n1
Summary of the method: as §1

[2] = compound: Cc1ncc(-c2ccnc(Nc3ccc(S(C)(=O)=O)cc3)n2)n1C(C)C
Summary of the method: as §1

[3] = compound: Cn1cc(-c2ccc3c(c2)CCN3C(=O)Cc2cccc(C(F)(F)F)c2)c2c(N)ncnc21
Summary of the method: as §1

[4] = compound: Cn1cc(-c2ccc3nnc(C(F)(F)c4ccc5ncccc5c4)n3n2)cn1
Summary of the method: as §1

tipifarnib = compound: Cn1cncc1[C@@](N)(c1ccc(Cl)cc1)c1ccc2c(c1)c(-c1cccc(Cl)c1)cc(=O)n2C [tipifarnib]
Summary of the method: as §1

[5] = compound: Cc1cccc(CC(=O)N2CCc3c2ccc(-c2cn(C)c4ncnc(N)c24)c3F)n1
Summary of the method: as §1

Measured: log2 fold change

PSMC3 (UniProt E9PLG2)
inactive: bafetinib 0.147 | dasatinib 0.258 | mubritinib 0.059

PNPLA4 (UniProt P41247)
Chain of UniProt P41247 (P41247 whole entry, looked up): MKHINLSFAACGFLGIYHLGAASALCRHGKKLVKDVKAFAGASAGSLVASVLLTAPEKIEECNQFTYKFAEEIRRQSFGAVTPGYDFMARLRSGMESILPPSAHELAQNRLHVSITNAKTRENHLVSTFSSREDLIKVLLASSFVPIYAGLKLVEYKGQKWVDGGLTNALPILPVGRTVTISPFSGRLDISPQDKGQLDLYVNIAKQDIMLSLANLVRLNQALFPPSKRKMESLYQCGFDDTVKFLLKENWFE
active: mubritinib 0.826
inactive: bafetinib -0.339 | nilotinib 0.128 | [1] -0.019 | dasatinib -0.165 | [2] -0.001 | [3] 0.156 | [4] 0.078 | tipifarnib -0.039

POLR2C (UniProt P19387)
inactive: bafetinib 0.012 | nilotinib -0.042 | [1] 0.073 | dasatinib -0.031 | [3] 0.003 | [4] -0.06 | tipifarnib -0.081 | mubritinib -0.097
active: [2] 0.3

PDIK1L (UniProt Q8N165)
Chain of UniProt Q8N165 (Q8N165 whole entry, looked up): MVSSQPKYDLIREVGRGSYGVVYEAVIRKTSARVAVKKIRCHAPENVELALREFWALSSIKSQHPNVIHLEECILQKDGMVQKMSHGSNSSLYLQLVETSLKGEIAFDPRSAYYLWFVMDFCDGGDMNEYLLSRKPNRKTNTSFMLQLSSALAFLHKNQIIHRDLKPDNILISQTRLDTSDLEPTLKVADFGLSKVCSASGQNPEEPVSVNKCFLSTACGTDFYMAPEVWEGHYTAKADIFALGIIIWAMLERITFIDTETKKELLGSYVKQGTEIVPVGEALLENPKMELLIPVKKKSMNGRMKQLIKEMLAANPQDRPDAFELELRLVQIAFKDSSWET
active: [1] 0.578
inactive: bafetinib 0.166 | nilotinib -0.026 | dasatinib -0.081 | [2] -0.037 | [3] 0.05 | [4] 0.13 | tipifarnib -0.152 | mubritinib 0.034

PRR14L (UniProt Q5THK1)
Chain of UniProt Q5THK1 (Q5THK1 whole entry, looked up): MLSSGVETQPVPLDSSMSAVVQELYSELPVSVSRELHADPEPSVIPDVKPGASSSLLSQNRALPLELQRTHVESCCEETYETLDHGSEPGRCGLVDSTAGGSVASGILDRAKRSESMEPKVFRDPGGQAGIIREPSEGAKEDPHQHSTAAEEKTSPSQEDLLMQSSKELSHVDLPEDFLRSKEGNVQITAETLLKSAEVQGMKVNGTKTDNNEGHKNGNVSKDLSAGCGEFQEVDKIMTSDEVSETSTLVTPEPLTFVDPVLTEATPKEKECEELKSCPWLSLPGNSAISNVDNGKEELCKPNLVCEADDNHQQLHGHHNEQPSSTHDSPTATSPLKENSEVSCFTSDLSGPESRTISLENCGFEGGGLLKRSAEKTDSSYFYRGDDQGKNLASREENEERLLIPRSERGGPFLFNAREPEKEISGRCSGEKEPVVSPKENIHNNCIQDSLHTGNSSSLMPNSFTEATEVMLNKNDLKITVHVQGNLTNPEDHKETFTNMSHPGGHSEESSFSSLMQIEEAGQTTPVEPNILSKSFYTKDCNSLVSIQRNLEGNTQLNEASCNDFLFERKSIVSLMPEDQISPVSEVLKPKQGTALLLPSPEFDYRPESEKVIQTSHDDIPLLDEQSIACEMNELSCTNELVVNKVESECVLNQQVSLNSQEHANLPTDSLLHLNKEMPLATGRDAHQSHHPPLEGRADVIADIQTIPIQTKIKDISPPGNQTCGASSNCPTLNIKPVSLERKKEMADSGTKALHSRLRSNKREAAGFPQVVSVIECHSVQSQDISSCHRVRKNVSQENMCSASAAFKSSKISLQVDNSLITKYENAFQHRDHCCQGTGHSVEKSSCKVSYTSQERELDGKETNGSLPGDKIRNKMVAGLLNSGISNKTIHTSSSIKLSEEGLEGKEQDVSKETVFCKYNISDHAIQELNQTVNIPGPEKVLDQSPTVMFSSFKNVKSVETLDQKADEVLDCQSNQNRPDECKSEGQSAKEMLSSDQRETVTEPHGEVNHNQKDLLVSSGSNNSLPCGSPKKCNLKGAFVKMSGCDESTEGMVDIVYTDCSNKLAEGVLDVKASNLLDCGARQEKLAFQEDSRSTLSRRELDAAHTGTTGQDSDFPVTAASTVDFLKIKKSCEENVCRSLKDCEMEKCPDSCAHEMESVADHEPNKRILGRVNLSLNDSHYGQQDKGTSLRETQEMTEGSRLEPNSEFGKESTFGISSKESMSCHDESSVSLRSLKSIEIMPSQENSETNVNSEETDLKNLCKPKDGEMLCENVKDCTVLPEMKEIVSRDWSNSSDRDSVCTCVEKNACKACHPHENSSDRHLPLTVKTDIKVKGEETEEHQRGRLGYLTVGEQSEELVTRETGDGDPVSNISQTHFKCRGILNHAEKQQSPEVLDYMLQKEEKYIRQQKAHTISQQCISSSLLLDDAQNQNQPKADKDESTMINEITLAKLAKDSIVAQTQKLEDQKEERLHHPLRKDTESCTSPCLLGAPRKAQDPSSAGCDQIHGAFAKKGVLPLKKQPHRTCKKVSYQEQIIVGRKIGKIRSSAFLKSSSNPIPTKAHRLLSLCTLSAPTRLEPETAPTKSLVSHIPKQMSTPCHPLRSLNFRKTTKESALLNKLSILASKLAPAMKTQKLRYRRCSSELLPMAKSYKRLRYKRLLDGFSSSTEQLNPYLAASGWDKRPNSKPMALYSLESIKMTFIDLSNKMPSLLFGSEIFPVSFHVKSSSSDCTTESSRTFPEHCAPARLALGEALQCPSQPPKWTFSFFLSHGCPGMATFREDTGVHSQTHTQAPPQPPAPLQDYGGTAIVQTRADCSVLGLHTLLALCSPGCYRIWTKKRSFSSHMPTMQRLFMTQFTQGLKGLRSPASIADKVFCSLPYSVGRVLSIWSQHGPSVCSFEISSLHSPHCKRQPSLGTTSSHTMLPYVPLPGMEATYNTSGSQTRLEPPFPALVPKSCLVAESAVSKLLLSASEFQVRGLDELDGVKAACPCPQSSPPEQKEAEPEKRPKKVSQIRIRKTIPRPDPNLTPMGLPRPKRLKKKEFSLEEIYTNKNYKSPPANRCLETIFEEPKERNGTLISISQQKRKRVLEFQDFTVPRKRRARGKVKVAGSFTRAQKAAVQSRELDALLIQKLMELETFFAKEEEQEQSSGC
inactive: [5] -0.156 | nilotinib -0.027 | [1] -0.044 | [2] -0.007 | [3] 0.019 | tipifarnib -0.039

PIK3CD (UniProt O00329)
inactive: bafetinib 0.033 | [3] -0.228 | [4] 0.074 | tipifarnib 0.031

PEX5 isoform 4 (UniProt P50542)
inactive: dasatinib 0.139 | [3] 0.219 | [4] -0.078

PTEN isoform 2 (UniProt P60484)
Chain of UniProt P60484 (P60484 whole entry, looked up): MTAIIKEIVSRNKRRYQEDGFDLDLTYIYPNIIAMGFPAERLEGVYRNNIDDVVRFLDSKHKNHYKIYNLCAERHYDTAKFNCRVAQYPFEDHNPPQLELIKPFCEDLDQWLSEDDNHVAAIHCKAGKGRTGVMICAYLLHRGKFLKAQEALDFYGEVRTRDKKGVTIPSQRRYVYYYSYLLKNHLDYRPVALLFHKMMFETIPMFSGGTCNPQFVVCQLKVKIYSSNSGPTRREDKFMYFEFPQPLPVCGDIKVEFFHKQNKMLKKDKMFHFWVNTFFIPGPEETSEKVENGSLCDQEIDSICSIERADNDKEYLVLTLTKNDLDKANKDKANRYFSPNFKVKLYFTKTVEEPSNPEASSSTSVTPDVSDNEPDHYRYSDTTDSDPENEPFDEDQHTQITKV
inactive: [5] 0.158 | [4] -0.087 | tipifarnib -0.212

PSMA3 (UniProt G3V4X5)
inactive: bafetinib 0.159 | [4] 0.174 | tipifarnib 0.067

PSMB9 (UniProt P28065)
Chain of UniProt P28065 (P28065 whole entry, looked up): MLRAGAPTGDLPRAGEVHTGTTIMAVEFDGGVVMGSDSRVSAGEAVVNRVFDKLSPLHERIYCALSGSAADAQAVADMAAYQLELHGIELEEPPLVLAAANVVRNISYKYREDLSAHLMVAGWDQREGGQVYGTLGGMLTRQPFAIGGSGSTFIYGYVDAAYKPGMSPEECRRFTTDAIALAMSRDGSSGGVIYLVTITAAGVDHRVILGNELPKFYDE
inactive: bafetinib -0.22 | [5] -0.122 | [3] 0.054 | tipifarnib 0.03

PIAS4 (UniProt Q8N2W9)
Chain of UniProt Q8N2W9 (Q8N2W9 whole entry, looked up): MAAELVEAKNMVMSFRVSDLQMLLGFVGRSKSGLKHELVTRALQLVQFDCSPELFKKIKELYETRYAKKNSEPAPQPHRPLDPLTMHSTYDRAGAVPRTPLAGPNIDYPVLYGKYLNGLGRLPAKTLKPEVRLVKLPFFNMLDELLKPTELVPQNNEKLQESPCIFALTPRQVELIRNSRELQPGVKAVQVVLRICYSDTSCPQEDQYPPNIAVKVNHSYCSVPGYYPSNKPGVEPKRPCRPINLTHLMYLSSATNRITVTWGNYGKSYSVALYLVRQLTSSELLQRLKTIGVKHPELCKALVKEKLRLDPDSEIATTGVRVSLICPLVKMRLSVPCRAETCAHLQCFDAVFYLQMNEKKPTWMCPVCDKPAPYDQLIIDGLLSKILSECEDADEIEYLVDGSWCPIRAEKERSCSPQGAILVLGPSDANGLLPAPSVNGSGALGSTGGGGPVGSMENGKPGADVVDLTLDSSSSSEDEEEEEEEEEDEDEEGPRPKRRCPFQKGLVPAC
inactive: [5] 0 | dasatinib -0.116 | [4] 0.313 | tipifarnib 0.002 | mubritinib 0.199

PPP1R12B isoform 6 (UniProt O60237)
Chain of UniProt O60237 (O60237 whole entry, looked up): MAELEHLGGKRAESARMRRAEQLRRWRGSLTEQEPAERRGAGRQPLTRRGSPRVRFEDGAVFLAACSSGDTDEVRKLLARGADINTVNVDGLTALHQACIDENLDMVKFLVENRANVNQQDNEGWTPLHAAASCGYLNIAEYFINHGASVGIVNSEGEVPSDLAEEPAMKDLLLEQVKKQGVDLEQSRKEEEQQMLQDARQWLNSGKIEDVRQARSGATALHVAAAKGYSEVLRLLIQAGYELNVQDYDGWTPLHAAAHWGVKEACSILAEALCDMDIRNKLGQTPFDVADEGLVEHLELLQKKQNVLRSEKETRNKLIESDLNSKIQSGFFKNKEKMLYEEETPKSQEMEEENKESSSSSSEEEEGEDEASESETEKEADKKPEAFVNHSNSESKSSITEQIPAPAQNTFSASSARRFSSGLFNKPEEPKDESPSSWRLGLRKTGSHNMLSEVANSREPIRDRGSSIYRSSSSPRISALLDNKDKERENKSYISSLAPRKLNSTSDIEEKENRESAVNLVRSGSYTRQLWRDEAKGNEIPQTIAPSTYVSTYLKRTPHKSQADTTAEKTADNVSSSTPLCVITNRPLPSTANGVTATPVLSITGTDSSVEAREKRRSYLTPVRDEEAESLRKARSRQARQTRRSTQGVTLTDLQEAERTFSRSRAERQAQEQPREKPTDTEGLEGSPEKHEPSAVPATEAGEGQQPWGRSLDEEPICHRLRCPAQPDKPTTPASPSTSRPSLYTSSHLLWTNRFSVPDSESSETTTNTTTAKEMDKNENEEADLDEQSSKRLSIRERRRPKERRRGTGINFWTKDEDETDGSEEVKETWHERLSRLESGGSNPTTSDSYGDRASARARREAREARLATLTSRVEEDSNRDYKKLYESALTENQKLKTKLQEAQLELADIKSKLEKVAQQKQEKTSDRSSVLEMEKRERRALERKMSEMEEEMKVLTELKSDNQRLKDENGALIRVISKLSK
inactive: bafetinib -0.024 | nilotinib -0.004 | [1] -0.191 | [2] 0.007

QRICH1 (UniProt Q2TAL8)
inactive: bafetinib 0.042 | nilotinib -0.093 | [1] -0.118 | dasatinib -0.206 | [2] 0.078 | [3] 0.043 | [4] 0.108 | tipifarnib -0.159 | mubritinib -0.01

PUF60 isoform 2 (UniProt Q9UHX1)
inactive: bafetinib -0.089 | dasatinib -0.173 | [3] 0.043 | [4] -0.103 | tipifarnib -0.159 | mubritinib -0.257

PMS2CL (UniProt Q68D20)
Chain of UniProt Q68D20 (Q68D20 whole entry, looked up): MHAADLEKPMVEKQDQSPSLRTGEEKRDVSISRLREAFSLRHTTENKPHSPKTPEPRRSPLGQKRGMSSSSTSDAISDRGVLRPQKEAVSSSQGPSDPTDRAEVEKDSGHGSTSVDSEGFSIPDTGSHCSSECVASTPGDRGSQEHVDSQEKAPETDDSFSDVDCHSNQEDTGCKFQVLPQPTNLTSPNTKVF
inactive: nilotinib -0.189 | [1] -0.154 | [2] 0.115 | [4] -0.128 | mubritinib -0.054

PHRF1 (UniProt Q9P1Y6)
inactive: [4] 0.084 | tipifarnib 0.159 | mubritinib -0.099

PLCXD1 (UniProt Q9NUJ7)
active: bafetinib -0.642
inactive: [4] -0.099
